Measured values reported in the supplement of paper PMC13380429.

The compounds below were run on Vero E6 infected with SARS-CoV-2 (assay: morphology score (similarity to uninfected cells); higher = more like uninfected cells). Settings: 24 h.

SMILES | morphology score
Nc1nccc2c1ncn2[C@@H]1O[C@H](CO)[C@@H](O)[C@@H]1O [3-deazaadenosine] (10 µM) | 0.123
CNCc1cc(-c2ccccc2F)n(S(=O)(=O)c2cccnc2)c1 [vonoprazan] (10 µM) | 0.00653
CNC(=O)[C@@H](NC(=O)[C@H](CC(C)C)[C@H](O)C(=O)NO)C(C)(C)C [marimastat] (10 µM) | -0.0923
CCCOc1ccc(S(=O)(=O)N2CCN(CCO)CC2)cc1-c1nc2c(CCC)cn(CC)c2c(=O)[nH]1 [mirodenafil] (10 µM) | 0.127
COc1cc2ncnc(Nc3ccc(O)c(Br)c3)c2cc1OC (10 µM) | -0.194
OC[C@H]1NC[C@@H](O)[C@@H](O)[C@@H]1O [1-deoxymannojirimycin] (10 µM) | -0.0915
Cn1cnc2c(NCc3ccccc3)nc(NCCO)nc21 [olomoucine] (10 µM) | 0.0162
CC(C)[C@@H](C(=O)Nc1nccs1)c1ccc(Cl)cc1 (10 µM) | 0.0344
CC(C)(N)c1cc(C(=O)N[C@@H]2CCc3ccc(Oc4ccnc5c4CCC(=O)N5)cc3C2)cc(C(F)(F)F)c1 (0.833333 µM) | 0.227
O=[N+]([O-])c1ncc[nH]1 [azomycin-(2-nitroimidazole)] (10 µM) | -0.138
O=C(O)CC(S)C(=O)O (stereo not given) [mercaptosuccinic-acid] (10 µM) | -0.089
NCCc1cc[nH]n1 [betazole] (10 µM) | -0.0835
CNC(C)(C)Cc1ccccc1 [mephentermine] (10 µM) | -0.196
CO/N=C1/C[C@@H](C(=O)NC[C@@H](O)c2ccccc2)N(C(=O)c2ccc(-c3ccccc3C)cc2)C1 [OT-R-antagonist-1] (10 µM) | 0.118
Oc1ncnc2[nH]ncc12 [allopurinol] (10 µM) | -0.0914
COc1ccc(-c2cc(=O)c3c(O)c(OC)c(O)cc3o2)cc1OC [eupatilin] (10 µM) | -0.0115
CCc1nc(-c2cccc(C)c2)c(-c2ccnc(NC(=O)c3ccccc3)c2)s1 (10 µM) | 0.171
CC(C)(C)C(=O)NCCCC(=O)O [pivagabine] (10 µM) | 0.0513
COCc1c(-c2ccc(NC(=O)Nc3cc(C(F)(F)F)ccc3F)c(F)c2)c2c(N)ncnn2c1CN1CCOCC1 (0.833333 µM) | 0.227
O=C(/C=C/c1ccc(O)c(O)c1)O[C@H](Cc1ccc(O)c(O)c1)C(=O)O [rosmarinic-acid] (10 µM) | 0.152

SMILES | morphology score
Cn1c(=O)c2[nH]cnc2n(C)c1=O [aminophylline] (10 µM) | 0.187
COC(=O)Nc1nc2cc(C(=O)c3cccs3)ccc2[nH]1 [nocodazole] (0.833333 µM) | 0.025
CC(C)(C)c1[nH]cnc1/C=c1\[nH]c(=O)/c(=C/c2ccccc2)[nH]c1=O [plinabulin] (0.833333 µM) | -0.0585
Cc1ccc2c(c1)C1(CCN(CCc3nc(-c4ccccc4)oc3C)CC1)OC(=O)N2 (0.833333 µM) | 0.0199
CN(C)CCC(c1ccc(Br)cc1)c1ccccn1 (stereo not given) [brompheniramine] (10 µM) | -0.0213
CNC(=O)c1ccc(C)c(-n2c(C)cc(OCc3ccc(F)cc3F)c(Br)c2=O)c1 (0.833333 µM) | -0.158
O=C(O)[C@H](Cc1ccc(Nc2nccc3ccncc23)cc1)NC1=C(Br)C(=O)C12CCCCC2 (10 µM) | 0.0401
c1ccc2nc(N3CCNCC3)ccc2c1 [quipazine] (10 µM) | 0.118
CN1[C@@H]2C[C@@H](OC(=O)[C@H](CO)c3ccccc3)C[C@H]1[C@@H]1O[C@@H]12 (10 µM) | 0.141
O=C(Nc1cccc(Cl)c1)c1ccccn1 (10 µM) | 0.228
CC1(C)O[C@@H]2C[C@H]3[C@@H]4C[C@H](F)C5=CC(=O)C=C[C@]5(C)[C@H]4[C@@H](O)C[C@]3(C)[C@]2(C(=O)CO)O1 [flunisolide] (10 µM) | 0.103
O=C1[C@@H]2[C@H]3CC[C@H](C3)[C@@H]2C(=O)N1CCCCN1CCN(c2ncccn2)CC1 [tandospirone] (10 µM) | -0.0978
Cc1c2oc3c(C)ccc(C(=O)N[C@@H]4C(=O)N[C@H](C(C)C)C(=O)N5CCC[C@H]5C(=O)N(C)CC(=O)N(C)[C@@H](C(C)C)C(=O)O[C@@H]4C)c3nc-2c(C(=O)N[C@@H]2C(=O)N[C@H](C(C)C)C(=O)N3CCC[C@H]3C(=O)N(C)CC(=O)N(C)[C@@H](C(C)C)C(=O)O[C@@H]2C)c(N)c1=O [dactinomycin] (10 µM) | -0.16
CCC1=C[C@@H]2CN(C1)Cc1c([nH]c3ccccc13)[C@@](C(=O)OC)(c1cc3c(cc1OC)N(C)[C@H]1[C@@](O)(C(=O)OC)[C@H](OC(C)=O)[C@]4(CC)C=CCN5CC[C@]31[C@@H]54)C2 [vinorelbine] (10 µM) | -0.193
CCCS(=O)(=O)Nc1ccc(F)c(C(=O)c2c[nH]c3ncc(-c4ccc(Cl)cc4)cc23)c1F [vemurafenib] (10 µM) | 0.25
CC12CCC(CC1=O)C2(C)C (stereo not drawn) [camphor-(+)] (10 µM) | 0.101
CN1CCC2=C(C1)C(c1ccccc1)c1ccccc12 (stereo not given) [phenindamine] (10 µM) | -0.171
O[C@@H](Cc1ccncc1)C(Cl)(Cl)Cl (10 µM) | 0.21
O=C1C2CC=CCC2C(=O)N1SC(Cl)(Cl)Cl (stereo not given) [captan] (10 µM) | 0.232
NC(=O)CN1CC(O)CC1=O (stereo not given) [oxiracetam] (10 µM) | -0.00498
